Records with an inconclusive call do not appear. A call without a number means that no potency is given here. Unmarked numbers belong to inactive results. Active and inactive are the calls of the source. Calls come from the whole dose curve; as a rule, active = well fitted inhibition curve with a large enough effect in the repeat runs; inconclusive = weak or mixed curves, or effect the other way; inactive = no such curve, though single readings can be large or run the other way.
Potency is the fitted concentration of half-maximal effect.

In this assay the target is Nuclear receptor ROR-gamma (Homo sapiens) (UniProt P51449). The assay can be described thus: qHTS assay to identify small molecule antagonists of the retinoid-related orphan receptor gamma (ROR-gamma) signaling pathway (AID 1159521; note: nearly all actives have a fitted effect of over 50% in size; for activity change, negative = inhibition: top concentration of the series differs between compounds). Conditions: Tet-on RORgamma CHO cells, RORE-luciferase, 16 h; series mostly up to 92.4 µM. An excerpt: U.S. Tox21 Program National Center for Advancing Translational Sciences [NCATS] NIH Chemical Genomics Center [NCGC] U.S. Environmental Protection Agency [EPA] National Institutes of Environmental Health Sciences [NIEHS] National Toxicology Program [NTP] U.S. Food and Drug Administration [FDA] Tox21 Assay Overview: Nuclear steroid hormone receptors are involved in many biological processes including inflammatory responses, cell proliferation, and apoptosis. Environmental factors or compounds disrupting these nuclear receptor pathways and gene expression may promote susceptibility to immunotoxicants and autoimmune diseases. One important group of these expression factors are the retinoid-related orphan receptors. To assess compounds that may interfere with the retinoid-related orphan receptor gamma (ROR-gamma) transcription factor, a cell-based luciferase assay was used. The CHO cell-based assay utilizes a TET-inducible ROR expression factor and ROR response element-LUC reporter gene. Reporter gene activity was induced using Doxycycline Hyclate and measured after 16 hr incubation. Tet-on ROR gamma CHO cells were used to screen against the Tox21 10K compound library for ROR gamma antagonists by quantification of decreased reporter gene activity in terms of decreased luminescence.
Tox21 Assay Protocol Summary: Tet-on ROR gamma CHO cells were dispensed at 1,000 cells in 4 uL of culture medium per well into white wall/solid bottom 1536-well plates using a Multidrop Combi (Thermo Scientific, Waltham, MA) dispenser. Following incubation at 37 C and 5% CO2 for 4 hr, 23 nL of compounds dissolved in DMSO, positive controls or DMSO only were transferred by a Pintool station (Kalypsys, San Diego, CA) and after 2 hr incubation at 37 C, one ul of 1 uM (final concentration) of Doxycycline Hyclate was added to all the wells by using a Flying Reagent Dispenser (FRD) (Aurora Discovery, San Diego, CA). After 16 hr incubation at 37 C and 5% CO2, 5 uL of ONE-Glo reagent (Promega Corporation, Madison, WI) was added to each assay plate using FRD. After 30 min incubation at room temperature, luminescence was quantified on a ViewLux plate reader (Perkin Elmer, Waltham, MA).
A general note: Quantitative high-throughput screening tests each substance at several concentrations.
On to `O=C[C@H](O)[C@H](O)[C@H](O)CO`, for which the Potency entry was “inactive”.
On the same count and under the same terms, with `CC1(C)C(=O)N(Br)C(=O)N1Br` the entry was “inactive”; with `CCCC(=O)OCC(COC(=O)CCC)OC(=O)CCC`, “inactive”; with `OCCCCl`, “inactive”.
Same read-out and setting: with `CCOC(=O)CN` the entry was “inactive”.
As for `N[C@@H](CSSC[C@H](N)C(=O)O)C(=O)O`, the activity change, negative = inhibition is -16.9% [at 0.35 µM].
`COCC(=O)O[C@]1(CCN(C)CCCc2nc3ccccc3[nH]2)CCc2cc(F)ccc2[C@@H]1C(C)C`: the Potency was 26.6 µM (active).
On the same count and under the same terms, as for `CCCCCCCC/C=C\CCCCCCCC(=O)OCCOC(=O)CCCCCCC/C=C\CCCCCCCC`, the entry is “inactive”; as for `CC(C)CCOCCC(C)C`, “inactive”; as for `Nc1ncnc2c1ncn2[C@@H]1O[C@H](COP(=O)(O)O)[C@@H](O)[C@H]1O`, “inactive”.
Still for that read-out and setting: with `CC(C)c1ccccc1N` the entry was “inactive”.
The same measure, in the same setting: with `O=C(NO)c1ccccc1` the entry was “inactive”; with `Oc1ccc(-c2ccc(O)cc2)cc1`, “inactive”; with `Cn1cccc1`, “inactive”.
For `CCc1cccc(C)c1`, the Potency result was “inactive”.
`CCCCCCCCCCCCCC[n+]1ccccc1`: the Potency was 4.86 µM (active).
In the case of `CCCCOC(=O)C(C)CC` (stereo not given), the Potency result was “inactive”.
Still for that read-out and setting: as for `CN(C)c1ccc(N=NS(=O)(=O)O)cc1`, the figure is 4.33 µM (active); as for `O=C1OC(=O)c2ccc3c4c(ccc1c24)C(=O)OC3=O`, “inactive”.
Still for that read-out and setting: with `CNC(=O)c1cc(Oc2ccc(NC(=O)Nc3ccc(Cl)c(C(F)(F)F)c3)cc2)ccn1` the figure was 13.3 µM (active); with `Brc1ccccn1`, “inactive”.
On the same count and under the same terms, with `COC(=O)CC(C)CCC=C(C)C` (stereo not given) the entry was “inactive”.
For `O=C(Nc1ccc(Cl)c(Cl)c1)c1cc(Cl)cc(Cl)c1O`, the Potency was 2.17 µM (active).
Still for that read-out and setting: with `CC1=CCC(=O)O1` the entry was “inactive”; with `COc1cccc(O)c1`, “inactive”; with `CC1(C)C(=O)N(CO)C(=O)N1CO`, “inactive”.
Same read-out and setting: as for `CC1=CP(=O)(c2ccccc2)CC1` (stereo not given), the entry is “inactive”; as for `O=C1NCN(c2ccccc2)C12CCN(CCCC(c1ccc(F)cc1)c1ccc(F)cc1)CC2`, 26.6 µM (active).
On the same count and under the same terms, as for `COC(=O)C1=C(C)NC(C)=C(C(=O)OCCCN2CCC(c3ccccc3)(c3ccccc3)CC2)C1c1cccc([N+](=O)[O-])c1` (stereo not given), the figure is 23.7 µM (active); as for `Clc1cccnc1`, “inactive”; as for `COc1cccc(CCc2ccccc2OCC(CN(C)C)OC(=O)CCC(=O)O)c1` (stereo not given), 7.5 µM (active).
`CCc1c(C(=O)O)c(=O)cnn1-c1ccc(Cl)cc1`: the Potency result was “inactive”.
On to `CC1CCCNC1` (stereo not given), for which the Potency entry was “inactive”.
On the same count and under the same terms, with `c1cc(OCC2CO2)cc(OCC2CO2)c1` (stereo not given) the figure was 48.2 µM (active).
Consider `CO[Si](CCCNCCNCCN)(OC)OC`, for which the Potency entry is “inactive”.
Still for that read-out and setting: with `CN1CN(C)CN(C)C1` the entry was “inactive”; with `Cc1cc2c(C(C)C)c(O)c(O)c(C=O)c2c(O)c1-c1c(C)cc2c(C(C)C)c(O)c(O)c(C=O)c2c1O`, 10.6 µM (active).
In the case of `CC(C)(C)c1cc(CCC(=O)NCCCCCCNC(=O)CCc2cc(C(C)(C)C)c(O)c(C(C)(C)C)c2)cc(C(C)(C)C)c1O`, the Potency result was “inactive”.
The same measure, in the same setting: with `CCCC(C)CCC(C)=O` (stereo not given) the entry was “inactive”.
Same read-out and setting: as for `CNC(=S)NN`, the figure is 27.3 µM (active).
